Laboratory results: PubChem BioAssay (NCATS)
“And” between values parts separate entries of the source, which are not always exact repeats. Equal values may be shown once. Records with an inconclusive call do not appear. Where a call stands in place of a potency, no number is given. The source made the active and inactive calls. The call rests on the fitted dose curve; in most records, active means well fitted cell-killing curve with a large enough effect; inconclusive means small, poorly fitted or top-dose-only effect; inactive means flat fitted curve, though single readings scatter.

Assay: Cellular viability qHTS for adrenocortical cancer (ACC) cell line NCI-H295R (AID 1963990); further: nearly all actives have a fitted effect of over 60% in size
Details: CellTiter-Glo ATP luminescence, 48 h; series mostly up to 46.1 µM
Source text: PI: Naris Nilubol, MD Surgical Oncology Program, National Cancer Institute (NCI) National Institute of Health (NIH), Bethesda, Maryland Adrenocortical cancer (ACC) is a rare malignancy with poor survival outcomes and few treatment options. Currently, mitotane is the only FDA-approved therapy for ACC. Although adjuvant radiation therapy is rarely utilized, it has the potential to improve survival in select cases. Through a quantitative high-throughput drug screen (qHTS), we identified auranofin (AF), a thioredoxin reductase (TXNRD) inhibitor, as a promising candidate drug. This study aims to evaluate whether AF can enhance the efficacy of radiation therapy in the treatment of ACC. Two human ACC cell lines, SW-13 and NCI-H295R, were screened using the National Center for Advancing Translational Sciences (NCATS) Pharmaceutical Collection (NPC) and the Mechanism Interrogation PlatE (MIPE) library (~4,991 compounds). CellTiter-Glo (Cat # G7570, Promega, Madison, WI) was utilized to measure cell viability. Described herein are the results of the corresponding viability assay.
PROTOCOL TABLE (as described by Inglese J, Shamu CE and Guy RK. 2007) SEQUENCE No. (e.g., 1, 2, 3, etc.); […] (e.g., Cells, Incubation, Reagent, etc.); VALUE; DESCRIPTION. 1; Cells; 5 uL; white, solid-bottom, 1536-well tissue-culture treated plates. 2; Time; overnight culture at 37C with 5% CO2. 3; Compounds and control; 23 nL; Kalypsis pin tool (Wako USA) equipped with a 1536-well pin head to transfer to the assay plates. 4; Time; 48 hours; 37C with 5% CO2. 5; Reagent; 4 uL; CellTiter-Glo luminescent substrate mix. 6; Time; 20 min at room temperature. 7; Detection; Luminescence; ViewLux plate reader NOTES (numbers refer to Sequence numbers above) 1. NCI-H295R cells were harvested from a T175 flask and resuspended in ITS-supplemented DMEM serum-free medium at a concentration of 300 000 cells/mL. Then 5 uL of resuspended cells were dispensed into each well of white, solid-bottom, 1536-well tissue-culture-treated plates using a multidrop combi dispenser. The plates were covered with stainless steel gasket lids. 2-3. The plates were cultured overnight at 37C with 5% CO2. Twenty-three nL of compounds (eight selected concentrations from the NPC / MIPE) or positive control (10 mM stock of bortezomib) in DMSO was transferred to each well of the assay plate using a pin tool (Kalypsys, San Diego, CA, USA). The final concentration of the compounds in the 5 uL assay volume ranged from 0.5 nM to 46 uM. 4-6. After 48 hours of incubation at 37C and 5% CO2, 4 uL of CellTilter-Glo luminescent substrate mix (Promega, Madison, WI, USA) was added to each well. Then the plates were incubated for 20 minutes at room temperature. 7. After incubation, luminescence was measured using a ViewLux plate reader (PerkinElmer, Waltham, MA, USA) with a clear filter was used to measure the number of metabolically competent cells. To determine compound activity in the qHTS assay, the titration-response data for each sample was plotted and modeled by a four-parameter logistic fit yielding IC50 and efficacy (maximal response) values. Raw plate reads for each titration point were normalized relative to positive control ([…], 100% inhibition) and DMSO-only wells (basal, 0%). REFERENCES: Inglese J, Shamu CE and Guy RK, Reporting data from high throughput screening of small molecule libraries, Nature Chemical Biology, 2007, 3(8): 438-441. doi.org/10.1038/nchembio0807-438.

SMILES	Potency
C[CH2][Hg][S]c1ccccc1C(=O)O	1.64 µM (active)
CCC(OC(C)=O)C(CC(C)NC)(c1ccccc1)c1ccccc1 (stereo not given)	15.8 µM (active)
CCCOC(=O)c1cncn1C(C)c1ccccc1 (stereo not given)	inactive
Cc1cc(O)ccc1Cl	inactive
CCC1(C2=NCCN2)Cc2ccccc2O1 (stereo not given)	inactive
CCC1(c2cccc(O)c2)CCCCN(C)C1 (stereo not given)	inactive
C[C@@H]1CC[C@H]2[C@@H](C)C(=O)O[C@@H]3O[C@@]4(C)CC[C@@H]1[C@]32OO4	inactive
O=C(O)c1nn(Cc2ccc(Cl)cc2Cl)c2ccccc12	inactive
COc1ccc2[nH]cc(CCN(C(C)C)C(C)C)c2c1	inactive
CC(Cc1ccccc1)NCCCCl (stereo not given)	inactive
C[C@H]1CCC/C=C/C2C[C@H](O)C[C@H]2[C@H](O)/C=C/C(=O)O1 (stereo not given in full)	0.224 µM (active)
CN(C)[C@@H]1C(=O)C(C(N)=O)=C(O)[C@@]2(O)C(=O)C3=C(O)c4c(O)cccc4[C@@](C)(O)[C@H]3C[C@@H]12	inactive
O=[N+]([O-])c1cc([N+](=O)[O-])c2ccccc2c1	inactive
O=C(NCC1CCOCC1)c1cnc(Nc2ccc(Cl)cc2Cl)nc1C(F)(F)F	inactive
O=C(NC(=O)c1c(F)cccc1F)Nc1cc(Cl)c(OC(F)(F)C(F)C(F)(F)F)cc1Cl (stereo not given)	inactive
Cc1sc2c(c1C)C(c1ccc(Cl)cc1)=N[C@@H](CC(=O)OC(C)(C)C)c1nnc(C)n1-2	3.98 µM (active)
CCNc1nc(Cl)nc(NCC)n1	inactive
CC(C)(C)CC(C)(C)c1ccc(O)cc1	8.91 µM (active) and 13 µM (active)
COc1ccc2c3c1O[C@H]1[C@@H](O)C=C[C@H]4[C@@H](C2)N(C)CC[C@@]341	10 µM (active)
N#CC(C#N)=Cc1ccc(O)c(O)c1	inactive

SMILES	Potency
COP(=S)(OC)Oc1ccc(Sc2ccc(OP(=S)(OC)OC)cc2)cc1	inactive
CC(Cc1ccc2c(c1)OCO2)NO (stereo not given)	inactive
CC(=O)[C@H]1CC[C@H]2[C@@H]3CC[C@H]4C[C@H](O)CC[C@]4(C)[C@H]3C(=O)C[C@]12C	inactive
CCN(CC)CCOC(=O)C(O)(c1ccccc1)c1ccccc1	inactive
CC(C)C[C@H](CN)CC(=O)O	inactive
Nc1ccc([N+](=O)[O-])cc1	inactive
C[C@]12CC[C@@H]3[C@@H](CCC4=CC(=O)CC[C@@H]43)[C@@H]1CC[C@@H]2OC(=O)CCc1ccccc1	inactive
c1ccc(N2CCNCC2)cc1	inactive
Nc1c(Cl)c(Cl)c(Cl)c(Cl)c1Cl	inactive
CCOP(=S)(OCC)Oc1ccc2c(C)c(Cl)c(=O)oc2c1	inactive
C[C@]12CC[C@H]3[C@@H](CCC4=CC(=O)CC[C@@]43C)[C@H]1CC[C@H]2OC(=O)CCC1CCCC1	inactive
O=C(Nc1ccncc1)C(=O)c1cn(Cc2ccc(Cl)cc2)c2ccccc12	0.126 µM (active)
Clc1ccc(COC(Cn2ccnc2)c2ccc(Cl)cc2Cl)cc1 (stereo not given)	22.4 µM (active)
CCC1(c2ccccc2)C(=O)N(COC)C(=O)N(COC)C1=O	inactive
O=c1c(C2CC(c3ccc(-c4ccc(Br)cc4)cc3)Cc3ccccc32)c(O)sc2ccccc12 (stereo not given)	7.31 µM (active)
CNC(=O)Oc1cccc2ccccc12	inactive
COC(=O)[C@@H](N)CCCN/C(N)=N/[N+](=O)[O-]	inactive
C[N+]1(C)[C@@H]2CC[C@H]1CC(OC(=O)C(CO)c1ccccc1)C2 (stereo not given in full)	inactive
O=[N+]([O-])O[C@H]1CO[C@H]2[C@@H]1OC[C@H]2O[N+](=O)[O-]	inactive
c1ccc(CN2CCNCC2)cc1	inactive
